Measurements taken from PubChem BioAssay AID720504 (National Center for Advancing Translational Sciences (NCATS), 2013).
The campaign covered roughly 360,000 compounds. About 10,000 (2.8%) were called active. Inconclusive results (about 4%) are left out. The sample holds actives, similar compounds and a random draw of the others, so the mix is not that of the screen. Values without a mark were called inactive. The call rests on the fitted dose curve; in most records, active means well fitted inhibition curve with a large enough effect; inconclusive means small, poorly fitted or top-dose-only effect; inactive means flat fitted curve, though single readings scatter.

Target: Serine/threonine-protein kinase PLK1 (Homo sapiens) (UniProt P53350)
Assay: qHTS for Inhibitors of PLK1-PDB (polo-like kinase 1 - polo-box domain): Primary Screen; further: nearly all actives have a fitted effect of over 65% in size; on max response, negative = inhibition: series mostly up to about 57 µM
Conditions: Plk1 PBD binding of FITC phosphopeptide, fluorescence polarization
On the % scale 0 is the no-effect control and ±100 the full control effect; potency means the concentration at half of the fitted maximal effect.

Chain of Serine/threonine-protein kinase PLK1 (Homo sapiens) (P53350 whole entry, looked up, the tested form may be a part): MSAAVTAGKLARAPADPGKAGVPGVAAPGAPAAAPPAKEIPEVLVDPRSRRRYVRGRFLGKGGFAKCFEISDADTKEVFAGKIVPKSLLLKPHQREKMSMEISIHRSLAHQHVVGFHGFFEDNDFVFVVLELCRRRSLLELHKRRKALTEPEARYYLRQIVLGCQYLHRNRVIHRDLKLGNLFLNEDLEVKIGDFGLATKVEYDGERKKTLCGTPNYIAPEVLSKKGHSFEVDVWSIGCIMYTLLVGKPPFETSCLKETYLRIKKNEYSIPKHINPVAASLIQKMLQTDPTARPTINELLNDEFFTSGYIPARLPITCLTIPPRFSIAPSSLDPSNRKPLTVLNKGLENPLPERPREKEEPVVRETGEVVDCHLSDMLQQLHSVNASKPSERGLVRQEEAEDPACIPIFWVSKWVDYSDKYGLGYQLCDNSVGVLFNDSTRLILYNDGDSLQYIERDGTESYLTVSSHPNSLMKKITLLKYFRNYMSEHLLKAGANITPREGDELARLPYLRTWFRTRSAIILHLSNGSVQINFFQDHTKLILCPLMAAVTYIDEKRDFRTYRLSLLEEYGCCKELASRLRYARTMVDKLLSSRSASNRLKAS

Structure (SMILES) | max response, negative = inhibition [%] | Potency
Clc1ccccc1Nc1nc(NCc2cccs2)nc2ccsc12 | 0.746 | 
Nc1nc2c(ncn2[C@@H]2O[C@H](CNCc3ccc(OCCCN4CCOCC4)cc3)[C@@H](O)[C@H]2O)c(=O)[nH]1 | -2.1 | 
O=S(=O)(NC(=S)Nc1ccccc1)c1ccc(F)cc1 |  | 23.8 µM (active)
CCNC(=O)C1(C)CCN(C(=O)c2ccccc2)C1 (stereo not given) | -1.07 | 
O=C(NC1CC1)C(Cc1ccccc1)NS(=O)(=O)c1ccccc1F (stereo not given) |  | 23.8 µM (active)
COc1ccc(CNC(=O)C2CCN(S(=O)(=O)N3CCOCC3)CC2)cc1 | 3.12 | 
O=c1[nH]c2ccccc2n1C1CCN(CCOc2ccccc2)CC1 | 0.342 | 
COc1ccc(CC(=O)NCC(=O)N/N=C/c2cc(Br)ccc2OC)cc1 | 0.444 | 
N#Cc1ccc(C(C(=O)NCc2ccccc2)n2c(=O)c(-c3ccco3)nc3ccccc32)cc1 (stereo not given) | -22.3 | 
C#CCN1C(=O)C(O)(CC(=O)c2cc(OC)ccc2OC)c2ccccc21 (stereo not given) | -9.34 | 
O=C(NCc1cccnc1)c1cc(C2CCCN(C(=O)C3CCCCC3)C2)on1 (stereo not given) | 0.902 | 
Nc1[nH]c(=S)nc2nc(-c3ccccc3)c(-c3ccccc3)nc12 |  | 21.2 µM (active)
Brc1ccc2nc(-c3ccccc3)c(Cc3ccccc3)n2c1 | -6.3 | 
COc1ccc(-c2ccc(C(=O)NCCN3CCOCC3)c3occc23)c(C)c1 | -10.9 | 
O=c1cnnc(Nc2ccccc2)[nH]1 | -9.72 | 
COc1ccc(NC(=O)Nc2ccc3c(c2)C(=O)N([C@H](C)CO)C[C@H](C)[C@@H](CN(C)C(=O)Nc2ccc4c(c2)OCO4)O3)cc1 |  | 23.8 µM (active)
Clc1c(OCCCn2ccnc2)ccc2ccccc12 | -25.1 | 
CCCCCn1nnnc1-c1nc2cc3ccccc3cc2[nH]c1=O | -6.28 | 
CCOc1ccc(Cn2c(SCCCCC#N)nc3c2c(=O)n(C)c(=O)n3C)cc1OCC |  | 18.9 µM (active)
CCCn1c(SCC(=O)Nc2c(C)cccc2C)nnc1C(C)C | -7.66 | 
COc1ccc(CCNC(=O)Cn2c(=O)n(CC3CCCO3)c(=O)c3ccccc32)cc1OC (stereo not given) | -13.3 | 
CCCCC(O)C1=C[N+](=O)CC=C1 (stereo not given) | -14.2 | 
Cc1cc(C(F)(F)F)nc(SCC(=O)Nc2nccs2)n1 | -4.23 | 
Cc1cccc(C)c1NC(=O)CN1CCN(c2ccc(F)cc2)CC1 | -2.75 | 
CC(=O)Nc1cc(-c2ccc(N3CCN(C)CC3)cc2)cn2c(-c3ccc(F)cc3)cnc12 | 1.71 | 
C=CCn1c2c(c3ccccc31)CCC2 | -9.68 | 
CCOC(=O)[C@]12CCCC=C1N(Cc1ccc3c(c1)OCO3)C(=O)[C@H](CC(=O)N1CCN(C(=O)c3ccco3)CC1)C2 | -17.4 | 
CCn1cc(S(=O)(=O)c2cccc(C)c2)c(=O)c2cc(F)c(N3CCN(C)CC3)cc21 | -10.2 | 

Structure (SMILES) | max response, negative = inhibition [%] | Potency
O=S(=O)(c1ccc2ccccc2c1)N1CCN(S(=O)(=O)N2CCOCC2)CC1 | -4 | 
COCCn1c(SCC(=O)Nc2nc(C)cs2)nnc1C(C)C | -12.4 | 
CC(=O)Nc1c(-c2ccc(C)cc2)nc2ccc(Cl)cn12 | -2.35 | 
NS(=O)(=O)c1ccc(CCNC(=O)CN2C(=O)c3ccccc3S2(=O)=O)cc1 | -4.84 | 
CN(C)c1cc(-c2ccc(F)cc2)oc(=O)c1Cl | -4.6 | 
CC1(C(=O)NCc2ccccc2)CSCC(=O)N1CCCN1CCOCC1 (stereo not given) | 6.34 | 
CCOC(=O)N1C(=O)C[C@](Sc2ccc(C)cc2)(C(=O)OC)[C@H]1c1ccccc1 | -3.98 | 
CC1(C)Cc2c(sc(NC(=O)C(=O)N3CCOCC3)c2C#N)CO1 |  | 9.47 µM (active)
COCCCNC(=O)c1ccc(CNS(=O)(=O)c2ccc(NC(C)=O)cc2)cc1 |  | 26.7 µM (active)
C/C(COc1ccccc1)=N\NC(=O)c1nnn(-c2nonc2N)c1-c1ccc(C)cc1 | -7.46 | 
CCCNC(=O)C1(C)CCN1C(=O)Cc1ccc(-c2ccccc2)cc1 (stereo not given) | -9.86 | 
COCCNc1ncnc2c1ncn2[C@H]1CN(Cc2ccc(OC)cc2)C[C@@H](CO)O1 | 5.71 | 
CC1CCN(C(=S)NC(=O)c2ccccc2Br)CC1 | -2.34 | 
Cc1cc(Cl)ccc1-c1nc(NCCN(C)C)nc2ccsc12 | -8.63 | 
CN(C)C(=O)c1cccc(-c2cnc3sc(NCc4ccc5c(c4)OCO5)nn23)c1 | -3.28 | 
CC1(Oc2ccccc2-c2ccno2)CCN(Cc2ccc(-c3ccccc3)o2)C1 (stereo not given) | -2.77 | 
C#CCOc1ccc(/C=C2/C(=O)NN(c3ccccc3)C2=O)cc1OC |  | 18.9 µM (active)
COc1ccc(S(=O)(=O)Nc2ccc(O)c(Sc3nc4ccccc4s3)c2)cc1 |  | 16.8 µM (active)
COc1ccc(C(C[N+](=O)[O-])n2nc(C)cc2C)cc1 (stereo not given) |  | 26.7 µM (active)
c1cc(-c2ccc3[nH]ccc3c2)n2ccnc2c1 | -9 | 
CCCCNC(=O)C[C@@H]1C[C@@]2(C(=O)OCC)CCC=C2N(Cc2ccco2)C1=O | -10.8 | 
Cc1onc(-c2ccccc2)c1-c1nnc(COC(=O)c2ccc(N(C)C)cc2)o1 | 5.92 | 
CCc1nc2c(=O)[nH]cnc2o1 | -1.77 | 
O=C(N[C@H]1CC[C@H](CC(=O)N2CCCCC2)O[C@@H]1CO)c1cccc(F)c1 | 6.09 | 
Cc1nc(C(=O)N2CCCC(C(=O)c3ccc(Cl)cc3)C2)cs1 (stereo not given) |  | 26.7 µM (active)
CCOC(=O)C1CCN(C(=O)c2ccc3c(=O)n4nc(Nc5ccccc5CC)sc4nc3c2)CC1 | -1.87 | 
O=C(CSc1nc2ccccc2c(=O)[nH]1)Nc1nc(-c2ccc(Br)cc2)cs1 | -29 | 
